# In PubChem BioAssay (NCATS):
# Inconclusive results are not listed. A call without a number means that no potency is given here. The source made the active and inactive calls. Calls come from the whole dose curve; as a rule, active = well fitted activation curve with a large enough effect; inconclusive = small, poorly fitted or top-dose-only effect; inactive = flat fitted curve, though single readings scatter.
# Assay: Primary redox qHTS assay for identification of artifact compounds. (AID 1845223)
# Conditions: Amplex Red/HRP redox cycling with DTT, fluorescence; series mostly up to 53.8 µM
# Summary of the method: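 Redox-cycling detection via DTT (250 uM final) oxidation coupled to Amplex Red (25 uM)/HRP (250 mU/mL) in HBSS. 15 min preincubation plus 30 min after DTT, room temperature. Ex/Em 525/598 nm; 4-parameter Hill fit against DMSO and 10 uM DA3003.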
row,Compound,Potency
1,COC(=O)CC[C@@H](C)[C@H]1CC[C@H]2[C@@H]3CC(=O)[C@H]4C[C@H](OC(C)=O)CC[C@]4(C)[C@H]3CC[C@]12C,inactive
2,C[C@H]1C[C@H]2[C@@H]3CCC4=CC(=O)C=C[C@]4(C)[C@@]3(F)[C@@H](O)C[C@]2(C)[C@@]1(O)C(=O)COP(=O)(O)O,inactive
3,C=CC1(C)CC(OC(=O)C(=C)C(O)COC(C)=O)C(C(=C)C(=O)OC)C(O)C1C(=C)CO (stereo not given),inactive
4,CC1CCC2(NC1)OC1C(=O)C3C4CCC5CC(O[C@@H]6O[C@H](CO)[C@@H](O)[C@H](O)[C@H]6O[C@@H]6O[C@@H](C)[C@H](O)[C@@H](O)[C@H]6O)CCC5(C)C4CCC3(C)C1C2C (stereo not given in full),inactive
5,C/C=C(/C)C(=O)O[C@H]1C=C(C)C[C@H](OC(=O)c2ccc(O)cc2)C2[C@](O)(C(C)C)CC[C@@]21C (stereo not given in full),inactive
6,CON(C)C(=O)N1N=C(c2cc(F)ccc2F)S[C@@]1(CCCN)c1ccccc1,inactive
7,O=C(O)CCc1cc2ccoc2cc1O[C@@H]1O[C@H](CO[C@@H]2OC[C@](O)(CO)[C@H]2O)[C@@H](O)[C@H](O)[C@H]1O,inactive
8,O=C(NCC(=O)N1CC[C@H](NC2CCC(O)(c3ccc(-c4ncccn4)cn3)CC2)C1)c1cccc(C(F)(F)F)c1 (stereo not given in full),inactive
9,CCOC(=O)c1ccnc(CNCC(=O)N(CC)CCN(C)C)c1,inactive
10,COC(=O)C1(Cc2ccc(O)cc2)OC(=O)C(OC)=C1c1ccc(O)cc1 (stereo not given),inactive
11,C[C@@H]1CC[C@]2(C(=O)O)CC[C@]3(C)C(=CCC4[C@]5(C)C(CC[C@]43C)C(C)(C)[C@@H](O)[C@H](O)[C@@H]5O)C2[C@]1(C)O (stereo not given in full),inactive
12,CC12CCC3c4ccc(O)cc4CCC3C1CCC2OC1OC(C(=O)O)C(O)C(O)C1O (stereo not given),inactive
13,CCC(CCO[C@@H]1O[C@H](CO[C@H]2OC[C@](O)(CO)[C@H]2O)[C@@H](O)[C@H](O)[C@H]1O)C(C)(C)O (stereo not given in full),inactive
14,O=C(OCC12OC1C=CC(OC(=O)c1ccccc1)C2O)c1ccccc1 (stereo not given),inactive
15,COc1cc(/C=C/C(=O)OC2[C@H](O)CC(O)(C(=O)O)C[C@H]2O)ccc1O (stereo not given in full),inactive
